PubChem BioAssay AID2029 (NMMLSC, 2009)
In all, about 320,000 compounds went through this assay and about 210 (0.066%) were called active. The sample holds actives, similar compounds and a random draw of the others, so the mix is not that of the screen.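 How the source made its calls: active means GFP response relative to DMSO above a set limit, near the screen mean plus 3 SD (cut at about 150% in these data); inconclusive means Fewer than 70 cells measured for a yeast strain; inactive means the rest.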

Assay: modulators of CIT2-GFP expression in yeast, primary screen, S. cerevisiae, GFP fusion, multiplex flow cytometry, MLPCN library (AID 2029);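 further: ratio of well median GFP fluorescence to mean of DMSO wells on the plate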
Details: S. cerevisiae CIT2-GFP strain, 3 h, at 10 µM, hits give high values, 100 means same as DMSO wells

GFP response vs DMSO, inactive:
COc1ccc(NC(=O)CN(Cc2ccccc2)S(C)(=O)=O)cc1OC 101%
O=C(Nc1ccc(Cl)cc1)c1cc2nc(C3CC3)cc(C(F)(F)F)n2n1 115%
O=C(N/N=C1\CCSC1)c1cc(Cl)ccc1O 102%
OCCN1CCOCCOCCN(CCO)CCN(CCO)CC1 90.9%
CC(C)=CCN1CCN(CCCc2ccccc2)CC1CCO (stereo not drawn) 105%
CC(C)C(NC(=O)C1CCC(C(C)(C)C)CC1)C(=O)NCCCN1CCCCC1 (stereo not drawn) 94.8%
O=C(NCCCn1ccnc1)/C(=C\c1ccccc1F)NC(=O)c1ccccc1 93.1%
COCCNC(=O)CN(Cc1ccco1)C(=O)CCC(=O)Nc1nccs1 105%
COc1ccc(CCNC(=O)C(=O)Nc2ccc3nc4n(c(=O)c3c2)CCCCC4)cc1OC 96.1%
Cc1cc(C)cc(NC(=O)C2CCCN(S(=O)(=O)c3ccc4[nH]c(=O)ccc4c3)C2)c1 (stereo not drawn) 98.8%
CC1(C)C2CC=C(/C=N/NC(=O)C3CC3)C1C2 (stereo not drawn) 91.7%
CC1(C)CC(CNCCC(c2ccc(F)cc2)c2ccco2)CCO1 (stereo not drawn) 109%
O=C(COC(=O)c1ccc(O)cc1O)c1ccc2c(c1)OCCO2 95.1%
O=C(NCc1nnc(SCC(=O)N2CCCc3ccccc32)o1)c1ccccc1F 91.6%
Cc1ccc(C)c(Cn2nnc3c(=O)[nH]c(C(=O)Nc4ccc(F)cc4)nc32)c1 99.3%
CCc1ccc2[nH]c(=O)c(Cc3ccccc3)c(O)c2c1 105%
Cc1cccc(CN2CCC(n3nccc3NC(=O)c3ccccc3C)CC2)n1 107%
CC(=O)Nc1ccc(Nc2nc3c(S(=O)(=O)c4ccc(C)c(C)c4)nnn3c3ccccc23)cc1 106%
CCCOc1ccc(C2NC(=O)NC(c3ccccc3)=C2C(C)=O)cc1OCC (stereo not drawn) 98.7%
CCc1ccc(Oc2coc3cc(O)ccc3c2=O)cc1 94.9%
CCCCC[C@@H]1C=C(C(=O)O)[C@H](c2ccc(C#N)cc2)N1S(=O)(=O)c1ccc(C)cc1 88.2%
CCCCOc1ccc(C(=O)NCC(=O)OCC(=O)c2c(N)n(C)c(=O)n(C)c2=O)cc1 92.4%
Cc1ccc(C(=O)Nc2ccn(C)n2)cc1 109%
Cc1ccc(CNC(=O)C(=O)c2cn(CC(=O)N3CCCC3)c3ccccc23)cc1 104%
CCc1cccc2c3c([nH]c12)C(CC)(CC(=O)O)OCC3 (stereo not drawn) 83.9%
O=C(c1ccc(F)cc1)c1cn(Cc2ccc(F)cc2)c2cc3c(cc2c1=O)OCCO3 97%
COc1ccc(NC(=O)CN(C)C(=O)c2n[nH]c3ccccc23)cc1 101%
COc1ccc(S(=O)(=O)NCCOc2ccccc2)cc1F 94.3%
CC(C)Oc1ccc(CCc2n[nH]c(=S)n2Cc2ccccc2)cc1 98.5%
NC(=S)Nc1c(Cl)cccc1Cl 104%
O=C(N/C(=C\c1ccc([N+](=O)[O-])cc1)C(=O)N1CCOCC1)c1cccc(Br)c1 100%
CCn1c(SCC(=O)Nc2ccccc2F)nc2c(c1=O)SC(C)C2 (stereo not drawn) 100%
CC(=O)Nc1ccc(S(=O)(=O)Nc2ccc(-c3ccc4nnc(C)n4n3)cc2)cc1 102%
CCC(C)(C)NC(=O)CN(C(=O)CCC(=O)Nc1nccs1)c1ccc2c(c1)OCO2 109%
CC(=O)N1CC2(C)CN(C(C)=O)CC(C)(C1)C2=O 107%
O=C(c1cc2ccccc2o1)N1CCN(Cc2ccccc2)CC1 94.7%
CC(=O)NC1C(Oc2ccc(C=O)cc2)OC(COC(C)=O)C(OC(C)=O)C1OC(C)=O (stereo not drawn) 102%
CCOc1cccc(-c2nnc(SCC(=O)NC3CC3)n2C)c1 98.9%
CC1CCCCC1NC(=O)COc1ccc(C#N)cc1 (stereo not drawn) 100%
CC(C)(C)CN1C(=O)C(=O)NC[C@H]1Cc1cccc2ccccc12 101%
CCc1ccc(S(=O)(=O)N/N=C\c2ccc([N+](=O)[O-])o2)cc1 91.7%
CCOC(=O)/C=c1\s/c(=C\c2ccc(C#N)cc2)c(=O)n1CC(=O)Nc1cccc(C)c1C 97.6%
CCN(CC(=O)Nc1cc(Cl)ccc1C)C(=O)Cn1c(=O)cnc2ccccc21 110%
CO[C@H]1[C@@H]2C=CO[C@@H](O[C@H]3O[C@@H](CO)[C@H](O)[C@@H](O)[C@@H]3O)[C@@H]2[C@@]2(CO)O[C@@H]12 109%
O=C(NC1CCN(C(=S)Nc2ccc(Cl)cc2)CC1)C1CCCCC1 97.3%
Cc1ccc(NC(=O)C(CC(=O)O)C2CCCO2)c(C)c1 (stereo not drawn) 98.9%
CC1CCN(C(=S)c2cccc([N+](=O)[O-])c2)CC1 102%
O=C(NCC(F)(F)F)Nc1nnc(C(F)(F)F)s1 97.4%
COc1ccc(CNS(=O)(=O)c2cc(-c3cc(C)no3)ccc2C(C)C)cc1 95.4%
O=C(CSc1ccc(C(F)(F)F)cc1[N+](=O)[O-])NCCOc1ccccc1 108%
CC1(C)CC(=O)C=C(N2CCOCC2)C1 93.2%
CC(C)NC(=O)C(c1ccc(F)cc1)N(C(=O)CCC(=O)Nc1ccccn1)c1ccccc1F (stereo not drawn) 88.4%
CNc1nc(SC)nc(N(C#N)CC(=O)OC)n1 104%
O=S(=O)(c1ccc(Br)cc1)n1ccc2ccccc21 77.6%

GFP response vs DMSO, active:
CCC(=C/c1sc2ccc3ccccc3c2[n+]1C)/C=C1\Sc2ccc3ccccc3c2N1C 189%
CN(c1ccccc1)c1ccc(/C=c2\s/c(=C(/C#N)C(=O)C(C)(C)C)n(Cc3ccco3)c2=O)cc1 352%
CN(C)S(=O)(=O)c1cc(C(=O)Nc2ccn(C)n2)c(Cl)cc1Cl 6000% [may fluoresce green]
COc1ccc(-c2nc(CS(=O)(=O)CC(=O)NCc3cccc(Br)c3)c(C)o2)cc1 150%
